# Measurements reported in PubChem BioAssay AID1942 (Johns Hopkins Ion Channel Center, 2009).
# Out of some 2,400 compounds screened, about 580 (24%) were called active. A selection follows. Unmarked numbers belong to inactive results.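 Rule for the calls: active = activity change at or above the mean plus 3 SD of buffer wells without dofetilide, per plate; inactive = the rest.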
# Target: Potassium voltage-gated channel subfamily KQT member 2 (Rattus norvegicus) (UniProt O88943)
# Test: KCNQ2 potentiation in CHO cells – cell-based, FluxOR thallium flux, counter-screen for hERG block protector project, confirmation (AID 1942);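 for activity change, less the hit threshold: normalized value minus buffer-control mean plus three SD of buffer wells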
# Conditions: FluxOR thallium flux fluorescence, at 10 µM, stronger effect = higher value
# Sequence of Potassium voltage-gated channel subfamily KQT member 2 (Rattus norvegicus) (O88943 whole entry, looked up): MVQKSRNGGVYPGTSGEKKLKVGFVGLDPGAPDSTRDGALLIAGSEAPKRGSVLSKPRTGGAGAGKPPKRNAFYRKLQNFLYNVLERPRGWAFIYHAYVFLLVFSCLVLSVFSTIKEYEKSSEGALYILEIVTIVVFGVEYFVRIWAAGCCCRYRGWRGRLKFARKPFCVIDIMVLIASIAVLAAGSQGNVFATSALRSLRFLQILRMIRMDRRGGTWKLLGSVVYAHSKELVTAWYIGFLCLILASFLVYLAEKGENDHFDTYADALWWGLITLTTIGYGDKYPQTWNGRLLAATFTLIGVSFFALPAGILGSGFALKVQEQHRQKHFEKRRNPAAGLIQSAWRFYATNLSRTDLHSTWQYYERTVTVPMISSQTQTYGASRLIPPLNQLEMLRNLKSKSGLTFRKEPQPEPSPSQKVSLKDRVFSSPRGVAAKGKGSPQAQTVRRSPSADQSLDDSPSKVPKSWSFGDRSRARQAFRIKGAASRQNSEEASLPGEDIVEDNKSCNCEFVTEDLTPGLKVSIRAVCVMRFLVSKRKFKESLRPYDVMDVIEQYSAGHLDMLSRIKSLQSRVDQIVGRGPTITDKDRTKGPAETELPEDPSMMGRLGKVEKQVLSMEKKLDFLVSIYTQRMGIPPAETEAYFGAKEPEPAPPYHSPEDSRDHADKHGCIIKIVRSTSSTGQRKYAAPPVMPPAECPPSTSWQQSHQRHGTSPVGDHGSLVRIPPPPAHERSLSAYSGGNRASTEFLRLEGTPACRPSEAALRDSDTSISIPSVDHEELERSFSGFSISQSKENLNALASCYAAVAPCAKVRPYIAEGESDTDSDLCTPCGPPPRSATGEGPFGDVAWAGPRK
Compound,activity change,"activity change, less the hit threshold"
O=C(Cn1ncc2c3ccccc3n(Cc3ccccc3F)c2c1=O)N1CCC2(CC1)OCCO2,37% (active),
COc1ccc(OC)c(N2C(=O)/C(=C/c3ccco3)C(=O)NC2=S)c1,-13.8%,
O=c1c2ccccc2[nH]c(=S)n1-c1ccc2c(c1)OCCO2,,-18.7%
CN(C)C(=O)O/N=C(\N)COc1ccc(C(C)(C)C)cc1,,-13%
COc1ccc(-c2nc(CSCC(=O)N3CCC4(CC3)OCCO4)c(C)o2)cc1OC,-18.2%,
CC/C(=C\C=C\[C@@H]1C=C[C@@H]2CCC[C@H]2[C@@H]1C(=O)c1ccc[nH]1)[C@@H]1O[C@@H]([C@@H](C)C(=O)O)CC[C@@H]1C,,166% (active)
O=C(O)CCC(=O)NCCC1=c2ccccc2=N/C1=C\c1c(O)n(Cc2ccc(F)cc2)c(=S)[nH]c1=O,-17.9%,
Cc1ccccc1N1C(=O)/C(=C/c2ccco2)C(=O)NC1=S,-6.4%,
CCOC(=O)c1c(NS(=O)(=O)c2ccccc2)n(CCCOC)c2nc3ccccc3nc12,,-27.8%
N#CCCn1cc(C(=O)Nc2ccccc2Cl)c(-c2ccc(F)cc2)n1,,-16.8%
O=C1NC(=O)C(=Cc2ccc(-c3cc(Cl)ccc3[N+](=O)[O-])o2)C(=O)N1,-15.8%,
COc1ccc2c(c1)/C(=C/c1cnc[nH]1)C(=O)N2,,0.2% (active)
O=c1[nH]c(=S)[nH]c(O)c1/C=C1/C=c2ccccc2=N1,-27.3%,
O=C(COc1ccc(Br)cc1)N1CCN(Cc2ccc3c(c2)OCO3)CC1,,-18.6%
COc1ccc(CN2CCCC(C(=O)c3sccc3C)C2)cc1O (stereo not given),,-26.3%
C=CCN1C(=O)/C(=C/c2ccc(Br)s2)C(=O)NC1=S,-20.2%,
O=C1NC(=O)N(c2ccccc2)C(=O)/C1=C/c1ccc(Sc2ccccc2)o1,-16.9%,
COc1cccc(OC)c1C(=O)Nc1nc(N)n(-c2ccccc2)n1,,-9.7%
O=C1NC(=O)N(CCNc2ncc(C(F)(F)F)cc2Cl)C(=O)C1Cc1ccc(Cl)cc1 (stereo not given),-25.6%,
O=C1NC(=S)N(c2ccc(F)cc2)C(=O)/C1=C/c1ccco1,0.7% (active),
